Measurements: PubChem BioAssay AID1259313 (Sanford-Burnham Center for Chemical Genomics, 2017)
About 8,500 (2.5%) of roughly 340,000 compounds were called active.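 Rule for the calls: active = melting temperature shift of at least 10% of the positive control shift, at one fixed dose; inactive = the rest.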 The entries come from a sample that favours actives as a whole.

What follows are compounds tested on Glutamate receptor ionotropic, NMDA 3A (GRIN3A) ligand-binding domain (assay: NR3A LBD thermal stabilization by compounds – biophysical, differential scanning fluorimetry, uHTS, primary screen (AID 1259313)). Conditions: at 25 µM, hits give high values, 0% = protein alone, 100% = glycine-bound protein.

Structure (SMILES) | Tm shift relative to glycine control
CCOc1cnc(C(=O)NNC(=O)c2ccccc2Br)o1 | -1.85% (inactive)
O=C(CNCCO)NC12CC3CC(CC(C3)C1)C2 | -0.61% (inactive)
COc1ccc(CCNC(=O)COC(=O)c2ccc[nH]c2=O)cc1 | -2.27% (inactive)
CCOC(=O)c1nnn(CC(=O)Nc2cccc(F)c2)c1C(=O)OCC | -0.09% (inactive)
Cc1ccc(NC(=O)Cn2nnc(C(=O)NCc3ccco3)c2N)c(C)c1 | 1.53% (inactive)
C#CCO[C@@H]1C[C@H](n2cnc3c(=O)[nH]c(NC(=O)C(C)C)nc32)O[C@@H]1CO | 0% (inactive)
Cc1nn(C)cc1N1C(=O)c2cccc3c(N)ccc(c23)C1=O | -0.63% (inactive)
N#C/C(=C(/O)COC(=O)COc1ccc(Cl)cc1)c1nc2ccccc2[nH]1 | 7.42% (inactive)
Cc1c(Br)ccc(NC(=O)COc2ccccc2C(N)=O)c1C | -0.92% (inactive)
O=C(O)c1cc(S(=O)(=O)N2CCCCCC2)c(Cl)cc1Cl | 0.9% (inactive)
O=C(Nc1cccc(S(=O)(=O)NC2=NCCC2)c1)c1ccc(F)cc1F | 0.09% (inactive)
COc1ccc(C(c2nnnn2Cc2cccs2)N2CCN(c3ccccc3)CC2)cc1OC (stereo not given) | 0% (inactive)
O=C(COC(=O)CSc1nnc(-c2ccc(Cl)cc2)o1)Nc1cc(Cl)cc(Cl)c1 | 19.4% (active)
CCOC(=O)c1cccc(NC(=O)C2CCCN(S(=O)(=O)c3cnc[nH]3)C2)c1 (stereo not given) | -1.2% (inactive)
O=C(Nc1ccc(NC(=O)c2cccs2)cc1)c1ccc2ccccc2c1 | 25.1% (active)
CCOc1ccc(N=C2SC(C(=O)O)CC(=O)N2C)cc1 (stereo not given) | 1.77% (inactive)
Cc1ccc(N=C2NC(=O)/C(=C/C=C/c3ccco3)S2)cc1C | 9.42% (inactive)
S=c1[nH]nc(-c2ccncc2)n1/N=C/c1ccccc1Cl | -1.38% (inactive)
CCOC(=O)C1=C(CC)Nc2ccccc2N=C1NC(=O)c1cccc(S(=O)(=O)N2CCCC2)c1 | 0% (inactive)
Cc1ccc(CSCC(=O)N(C)CC(=O)Nc2cccc(F)c2)cc1 | -1.41% (inactive)
CCOc1cc(CNn2c(C)nnc2SCC(=O)NC(C)(C)C)ccc1OCC(=O)NC(C)(C)C | -4.76% (inactive)
O=C(Nc1ccc(C(=O)O)cc1)/C(=C/c1ccc([N+](=O)[O-])cc1)NC(=O)c1ccccc1 | 0.77% (inactive)
CC(=O)NCCC(=O)Nc1cc(S(=O)(=O)N2CCCCC2)ccc1Oc1cccc(C)c1 | 1.88% (inactive)
CCc1ccc(NC(=O)N2CCc3ccccc3C2)cc1 | -0.69% (inactive)

Structure (SMILES) | Tm shift relative to glycine control
CCCCN1C(N)=NC[C@@H]1CC1CCCCC1 | -3.87% (inactive)
CC1CC(C)CN(CC(=O)Nc2ccc(S(N)(=O)=O)cc2)C1 (stereo not given) | 10% (active)
Cc1ccccc1NC(=O)CSc1nc2ccc(Nc3nc(N4CCOCC4)nc(N4CCOCC4)n3)cc2s1 | -1.11% (inactive)
CCn1c(SCc2ccccc2)nc2cc(OC)c(OC)cc2c1=O | -6.11% (inactive)
Cn1cccc1C(=O)NC(=O)COC(=O)Cc1coc2ccc3ccccc3c12 | 711% (active)
CCOC(=O)c1sc(NC(=O)c2sc(C)nc2C)nc1C | 3.53% (inactive)
Cc1ccc(C(=O)N/N=C/c2cccc3ccccc23)cn1 | -0.89% (inactive)
CC(C)c1ccc(Nc2nnc(SCC(=O)c3nnc(-c4ccccc4)o3)s2)cc1 | 19.9% (active)
CC(C)CCNC(=O)CN(C(=O)Cn1nnc(-c2ccc(F)cc2)n1)C1CCCC1 | -0.75% (inactive)
COC(=O)CN(C(=S)Nc1ccc(Cl)cc1)C1CC(=O)N(c2ccc(OC)cc2)C1=O (stereo not given) | 1.51% (inactive)
N#C/C(=C\N1CCOCC1)S(=O)(=O)c1ccc(Cl)cc1 | -0.42% (inactive)
CC(C)(Oc1ccc(Cl)cc1)C(=O)OCC(=O)NCCc1ccc(S(N)(=O)=O)cc1 | -1.31% (inactive)
COC(=O)N/N=C/c1cn(CCCOc2ccc(C)cc2)c2ccccc12 | 12.8% (active)
O=S(=O)(NCc1ccc(Cl)cc1Cl)c1cccs1 | 1.65% (inactive)
CCN(CC)C(=O)CSC(Nc1cccc(F)c1)=C(C#N)C#N | 11.7% (active)
COc1ccccc1-c1nnc(NC(=O)c2ccc3ncsc3c2)o1 | -3.33% (inactive)
Oc1cccc(C2c3[nH]c4ccccc4c3CCN2Cc2cnn(-c3ccccc3)c2)c1 (stereo not given) | 9.57% (inactive)
Cc1cc(C)cc(NC(=S)NCCc2c[nH]c3ccccc23)c1 | 20.2% (active)
CCCCn1c(N)c(N(CC(C)C)C(=O)CN(C)S(=O)(=O)c2ccc(F)cc2)c(=O)[nH]c1=O | -1.73% (inactive)
O=[N+]([O-])c1cccc(C=NN=Cc2ccccc2O)c1 | -1.4% (inactive)
O=C(Cn1cc(C(=O)c2cccs2)c2ccccc21)NCc1cccs1 | -6.3% (inactive)
Cc1c(NC(=S)NC(=O)CCc2ccccc2)c(=O)n(-c2ccccc2)n1C | -3.07% (inactive)
CCN(CC)Cc1c(C(=O)OC)nnn1-c1nonc1N | -0.56% (inactive)
CC[C@]12c3[nH]c4cc(CCC(=O)N(C)C)ccc4c3CCN1C(=O)[C@@H](CC(=O)NCC13CC4CC(CC(C4)C1)C3)C[C@@H]2C(=O)N1CCN(C(=O)C2CC2)CC1 | -2.56% (inactive)

Structure (SMILES) | Tm shift relative to glycine control
CCOc1cc(-c2noc(CCCC(=O)NC3CCCCC3)n2)ccc1OC | -2.03% (inactive)
Cc1cccc(N=Nc2c(O)[nH]c3ccc(F)cc23)c1 | 10.2% (active)
CCN(CC)c1ccc(NC(=O)C2CCC(CNc3c(N4CCCC4)c(=O)c3=O)CC2)c(C)c1 (stereo not given) | 1.77% (inactive)
CCn1c(=S)sc2c(=O)n(CC(=O)Nc3cccc(Br)c3)c(C)nc21 | 19% (active)
O=C(COC(=O)c1ccc(F)cc1)Nc1ccc2c(c1)OCO2 | -2.46% (inactive)
Cc1nc2ccccc2n1CC(=O)N/N=C/c1cccs1 | -4.96% (inactive)
O=C(Nc1nnc(COc2ccccc2)s1)Nc1ccccc1F | 1.33% (inactive)
Cc1ccc(S(=O)(=O)N(c2cccc(C)c2)C2CCS(=O)(=O)C2)cc1 (stereo not given) | -3.26% (inactive)
O=C(CN1CCOCC1)Nc1c(Cl)cc(Cl)cc1Cl | -2.33% (inactive)
Cc1ccc(Nc2nc(C)cc(C)c2C(N)=O)cc1 | -2.09% (inactive)
CCOc1c(Cl)cc(/C=N/O)cc1OC | 10.8% (active)
CC/C(=N/Nc1ccccc1)c1cnnc(SC)n1 | 1.52% (inactive)
CC(CNc1ccc([N+](=O)[O-])cc1)NC(=O)c1ccccc1Br (stereo not given) | 2.55% (inactive)
COC(=O)C(C)Oc1ccc2c(-c3cccc([N+](=O)[O-])c3)cc(=O)oc2c1 (stereo not given) | 0.72% (inactive)
O=C(NCc1ccccn1)C1CCN(S(=O)(=O)c2ccc(Br)cc2)CC1 | -1.11% (inactive)
CC(C)CNS(=O)(=O)c1ccc(C(=O)Nc2ccc3c(c2)OCO3)cc1 | -0.27% (inactive)
O=[N+]([O-])c1cccc(/C=N/Nc2ncc(Br)cn2)c1 | -2.79% (inactive)
COc1ccc(S(=O)(=O)N2CCN(c3ncnc4c(-c5ccccc5)nsc34)CC2)cc1 | -1.19% (inactive)
CC(C)(C)C(=O)COC(=O)c1cc(S(=O)(=O)N2CCCCC2)ccc1N1CCOCC1 | -1.85% (inactive)
Cc1cccc(OCCNC(=S)NC(=O)c2cccnc2)c1 | 1.46% (inactive)
COc1ccc(NC(=O)c2oc3ccc(S(=O)(=O)N4CCOCC4)cc3c2C)cc1 | 14.9% (active)
CCc1ccc(NC(=O)C(C)OC(=O)/C=C/c2cccc([N+](=O)[O-])c2)cc1 (stereo not given) | 0.39% (inactive)
C=CCn1c(=NC(=O)c2ccc(S(=O)(=O)N3CCCC3)cc2)sc2cc(NC(C)=O)ccc21 | 18.6% (active)
CN(NC(=O)C1CC(=O)N(c2ccccc2)C1)C1=NS(=O)(=O)c2ccccc21 (stereo not given) | -0.38% (inactive)

Structure (SMILES) | Tm shift relative to glycine control
Cc1ccc(C(=O)N/C(=C/c2cccs2)C(=O)N2CCCCC2)cc1 | -1.69% (inactive)
CCOc1ccccc1NC(=O)Cn1ncc2ccc([N+](=O)[O-])cc21 | 1.06% (inactive)
O=C(Cn1nnc(-c2ccccc2)n1)N/N=C/c1ccc(-c2ccc(Cl)cc2)o1 | 384% (active)
O=C(c1ccc[nH]c1=S)N1CCN(S(=O)(=O)c2ccc(Br)cc2Cl)CC1 | -0.43% (inactive)
COCC(C)NC(=O)CSc1nc2nn(-c3ccccc3)c(=O)c-2c2n1CCCCC2 (stereo not given) | -0.39% (inactive)
COc1cc(C(=O)NCCOC(=O)c2cccc(N(C)C)c2)cc(OC)c1OC | 0.47% (inactive)
CC(=O)Nc1ccc(CN2CCN(Cc3ccc(F)c(F)c3)C(CCO)C2)cc1 (stereo not given) | -0.08% (inactive)
CCCOc1ccc(/C=N/NC(=O)C2CC2)c(OCCC)c1 | 0.85% (inactive)
Oc1ccc(-c2nnc(Nc3ccccc3)c3ccccc23)cc1 | -0.38% (inactive)
CN(c1ccccc1)S(=O)(=O)c1ccc(C(=O)NCCc2ccccc2)cc1 | -0.95% (inactive)
CCOC(=O)C1=CN(Cc2ccc(Br)cc2)S(=O)(=O)N(C)C1C (stereo not given) | 16.8% (active)
Cc1c(CC(=O)NCC(=O)NCC(=O)O)c(=O)oc2cc3oc4c(c3cc12)CCCC4 | 31.7% (active)
N/C(=N\c1nc2ccccc2o1)NC(=O)C(Cc1ccccc1)N1C(=O)c2ccccc2C1=O (stereo not given) | -1.81% (inactive)
CC1CCN(C2=NC(=O)/C(=C/c3ccc(O)cc3)S2)CC1 | -0.54% (inactive)
CCC(=O)Nc1ccc2nn(-c3ccc(F)cc3)nc2c1 | -10.1% (inactive)
COc1ccc2nc(C)cc(Nc3cccc(C(=O)O)c3)c2c1 | -1.4% (inactive)
COc1ccc(Br)cc1/C=N/Nc1ccc(Cl)c(C(=O)O)c1 | -7.4% (inactive)
COc1ccccc1NC(=O)CN1CCN(S(=O)(=O)c2ccc(Br)cc2)CC1 | 24.1% (active)
Cc1ccc(Nc2nc(N)nc(CN3CCN(Cc4ccccc4)CC3)n2)cc1Cl | -0.21% (inactive)
O=C(CCC(=O)N/N=C/c1ccc(Br)o1)N/N=C/c1ccc(Br)o1 | -0.2% (inactive)
O=C(c1ccc(-n2cnnn2)cc1)N1CCN(C(c2ccccc2)c2ccccc2)CC1 | -0.38% (inactive)
Cc1cc(Cl)ccc1N1C(=O)CC(SCCC(=O)O)C1=O (stereo not given) | 2.57% (inactive)
Clc1ccc(Nc2nc(-c3cccs3)cs2)nc1 | 23% (active)
